# Measurements from the supplement of paper PMC10412459.
# System: K562 SF3B1 K700E vs K562 SF3B1 WT
# Experiment: surviving fraction ratio K562 SF3B1 K700E / K562 SF3B1 WT (each relative to DMSO); higher = less selective killing of SF3B1 K700E cells
# Conditions: 5 days
# Method: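 Drug-sensitivity screen of an in-house 80-compound library in isogenic K562 SF3B1 K700E versus SF3B1 WT cells. 250 cells/well in 384-well plates were exposed 24 h after seeding to 0.5-1000 nM compound for 5 days, and viability was read by CellTiter-Glo. Surviving fraction is relative to DMSO, and the value is the ratio of surviving fraction in K700E to WT cells; the paper calls ratio <0.6 with P<0.01 selective.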
SMILES,surviving fraction ratio K562 SF3B1 K700E / K562 SF3B1 WT (0.5nM),surviving fraction ratio K562 SF3B1 K700E / K562 SF3B1 WT (1nM),surviving fraction ratio K562 SF3B1 K700E / K562 SF3B1 WT (5nM),surviving fraction ratio K562 SF3B1 K700E / K562 SF3B1 WT (10nM),surviving fraction ratio K562 SF3B1 K700E / K562 SF3B1 WT (50nM),surviving fraction ratio K562 SF3B1 K700E / K562 SF3B1 WT (100nM),surviving fraction ratio K562 SF3B1 K700E / K562 SF3B1 WT (500nM),surviving fraction ratio K562 SF3B1 K700E / K562 SF3B1 WT (1000nM)
COc1ccc(-c2cc3c(C)nc(N)nc3n([C@H]3CC[C@H](OCCO)CC3)c2=O)cn1,1.06,1.14,0.92,1,0.958,0.868,1.37,1.58
O=C(O)CC[C@H]1CC[C@@](c2cc(F)ccc2F)(S(=O)(=O)c2ccc(Cl)cc2)CC1,0.908,1.04,0.989,0.805,0.852,0.975,0.932,1.04
CS(=O)(=O)c1ccc(C(=O)Nc2ccc(Cl)c(-c3ccccn3)c2)c(Cl)c1,1.07,0.954,0.96,0.872,1,0.969,1.01,1.07
CCc1cc(Nc2nccc(-c3c(-c4ccc(OC)c(C(=O)Nc5c(F)cccc5F)c4)nc4ccccn34)n2)c(OC)cc1N1CCC(N2CCN(S(C)(=O)=O)CC2)CC1,0.969,0.921,0.92,0.907,0.817,0.805,0.824,0.842
COc1cc2c(cc1O)CC[C@@H]1[C@@H]2CC[C@]2(C)[C@@H](O)CC[C@@H]12 [2-methoxyestradiol],0.765,0.733,0.666,0.851,0.706,0.595,0.626,1.48
